Assay results from PubChem BioAssay (NCATS).
Records with an inconclusive call do not appear. Calls of active or inactive are those of the source. Calls follow the shape of the dose curve; as a rule, active = well fitted curve in the direction sought with a large enough effect; inconclusive = small, poorly fitted or top-dose-only effect, or another doubt; inactive = no such curve, though single readings can be large; an effect the other way counts as inactive or inconclusive.

Key:
[1] = target: Phospholipid hydroperoxide glutathione peroxidase GPX4 (Homo sapiens) (UniProt P36969); experiment: Primary qHTS Assay for Inhibitors of Recombinant Selenoprotein Glutathione Peroxidase 4 (GPX4) (AID 1845192); also: nearly all actives have a fitted effect of over 65% in size; as to activity change, negative = inhibition: series mostly up to about 50 µM; % is scaled to controls: 0 for no effect and ±100 for the full control effect
In short: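 NADPH consumption followed by fluorescence at 340/450 nm, t=0 and after 15 min at room temperature. Reaction started with cumene hydroperoxide (0.5 mM final) after 30 min compound–GPX4 preincubation; final 200 nM GPX4, 100 nM GR, 1 mM GSH, 0.5 mM NADPH.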

[2] = target: Luciferin 4-monooxygenase (Photinus pyralis) (UniProt P08659); experiment: Primary firefly luciferase (FLuc) qHTS assay for identification of artifact compounds. (AID 1845220); also: nearly all actives have a fitted effect of over 60% in size;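 as to activity change, negative = inhibition: series mostly up to about 54 µM; plate controls were DMSO vehicle for no effect and no enzyme for full effect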
In short: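 Compounds sat 15 min at room temperature with 10 uM luciferin and 10 uM ATP (pH 7.6 Tris acetate). Firefly luciferase (10 nM final) was then added, and luminescence was read 5 min later. Data normalized to no-enzyme and DMSO controls were Hill-fitted.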

[3] = Primary fluorescence-based thiol-reactive (MSTI) qHTS assay for identification of artifact compounds. (AID 1845221); also: nearly all actives have a fitted effect of over 65% in size; also: potency is read from the fitted curve at half-maximal effect;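 as to activity change, negative = thiol reactive: series mostly up to about 54 µM; thiol-reactive compounds lower the probe fluorescence signal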
In short: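 qHTS titration of compound; 4 uM MSTI, PBS pH 7.4, 2% DMSO; 1 h RT, dark; fluorescence 525/598 nm; normalized to Acetyl-MSTI and MSTI; 4-parameter Hill fit.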

[4] = tested on: Nanoluciferase (engineered Oplophorus gracilirostris luciferase); experiment: Primary Nanoluciferase (NLuc) qHTS assay for identification of artifact compounds. (AID 1845222);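 also: series mostly up to about 54 µM; 0% = DMSO and -100% = no enzyme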
In short: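 Luminescence from secreted NLuc (filtered, 1:55-diluted S16 cell medium) read 5 min after Nano-Glo substrate; compounds preincubated 15 min, RT. Hill fits of inhibition normalized to DMSO and no-enzyme.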

[5] = target: Glutathione peroxidase 1 (Homo sapiens) (UniProt P07203); experiment: Primary qHTS Assay for Inhibitors of Recombinant Selenoprotein Glutathione Peroxidase 1 (GPX1) (AID 1845191); also: % is scaled to controls: 0 for no effect and ±100 for the full control effect; nearly all actives have a fitted effect of over 65% in size
In short: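 NADPH consumption tracked by fluorescence at 340/450 nm between t=0 and t=15 min, room temperature. Final mix: 10 nM GPX1, 100 nM glutathione reductase, 1 mM GSH, 0.5 mM NADPH, 0.5 mM cumene hydroperoxide, 0.01% BSA; 30 min compound–enzyme preincubation.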

[6] = Primary redox qHTS assay for identification of artifact compounds. (AID 1845223);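 also: 0% = DMSO and 100% = reference compound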
In short: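 Redox-cycling detection via DTT (250 uM final) oxidation coupled to Amplex Red (25 uM)/HRP (250 mU/mL) in HBSS. 15 min preincubation plus 30 min after DTT, room temperature. Ex/Em 525/598 nm; 4-parameter Hill fit against DMSO and 10 uM DA3003.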

Phospholipid hydroperoxide glutathione peroxidase GPX4 (Homo sapiens), sequence (P36969 whole entry, looked up): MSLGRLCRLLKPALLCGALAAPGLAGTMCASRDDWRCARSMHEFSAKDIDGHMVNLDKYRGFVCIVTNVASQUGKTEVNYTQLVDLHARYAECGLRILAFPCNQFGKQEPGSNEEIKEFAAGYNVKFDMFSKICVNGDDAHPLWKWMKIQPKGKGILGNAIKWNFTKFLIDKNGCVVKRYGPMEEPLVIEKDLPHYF
Glutathione peroxidase 1 (Homo sapiens), sequence (P07203 whole entry, looked up): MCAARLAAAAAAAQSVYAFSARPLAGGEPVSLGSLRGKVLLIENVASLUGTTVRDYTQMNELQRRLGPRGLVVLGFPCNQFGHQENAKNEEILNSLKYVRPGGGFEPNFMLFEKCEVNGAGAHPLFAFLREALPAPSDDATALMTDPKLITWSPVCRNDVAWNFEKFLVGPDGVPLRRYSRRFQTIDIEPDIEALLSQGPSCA

C/C=C/C=C/[C@@H]1O[C@](O)([C@H](CC)C(=O)NC/C=C/C=C(\C)[C@@H](OC)[C@@H](C)[C@@H]2O[C@H](/C=C/C=C/C=C(\C)C(=O)c3c(O)ccn(C)c3=O)[C@H](O)[C@@H]2O)[C@H](O)[C@H](O)C1(C)C
inactive: Potency [1] | outcome [2] inactive [at 11.6 µM] | activity change, negative = thiol reactive [3] 94.3% [at 11.5 µM] | activity, negative = inhibition [4] -0.199% [at 11.6 µM]

Cc1cc(C)c2nc(-c3ccccn3)cc(C(=O)Nc3ccc(S(=O)(=O)Nc4onc(C)c4C)cc3)c2c1
inactive: Potency [5] | Potency [4] | Potency [6]

CC(C)C1CCC(C(=O)N[C@@H](Cc2ccccc2)C(=O)O)CC1 (stereo partly drawn)
inactive: Potency [1] | Potency [2] | Potency [3] | Potency [4] | Potency [6]

C[C@@H]1CCC2C(C)(C)[C@H](O)[C@H](O)C[C@]2(C)[C@@]12Cc1c(O)cc3c(c1O2)CN(CCCC(=O)O)C3=O (stereo partly drawn)
inactive: Potency [1] | Potency [2] | Potency [3] | Potency [4]

O=C(O)CCc1ccc(NCc2cccc3c2CCCN3CCOc2ccccc2)cc1F
active: Potency [3] 1.5 µM
inactive: Potency [1] | Potency [2] | Potency [4] | Potency [6]

CCC12CCCN3CCc4c(n(c5ccccc45)C(O)C1)C32 (stereo not drawn)
inactive: Potency [1] | Potency [2]

O=C(OC[C@H]1O[C@@H](Oc2ccccc2COC(=O)C2(O)C=CCCC2O)[C@H](O)[C@@H](O)[C@@H]1O)c1ccccc1 (stereo partly drawn)
inactive: Potency [1] | Potency [2] | Potency [4]
active: Potency [3] 5.19 µM

CC1(C)[C@H]2C[C@H](C/C=C\CCCC(=O)O)[C@@H](NC(=O)c3csc4ccc(O)cc34)[C@@H]1C2
inactive: Potency [1] | Potency [2] | Potency [3] | Potency [4] | Potency [6]

CC1(C)O[C@H]2CC(=O)OC[C@@]23C1=C(O)C(=O)[C@]1(C)C3CC[C@@]2(C)[C@H](c3ccoc3)OC(=O)[C@H]3O[C@]321 (stereo partly drawn)
inactive: Potency [1] | Potency [2] | Potency [3] | Potency [4] | Potency [6]

C=C(C(=O)O)[C@@H]1CC[C@@]2(C)CCC[C@@](C)(O)[C@@H]2C1
inactive: Potency [1] | Potency [2] | Potency [3] | Potency [4] | Potency [6]

COc1cc(Nc2ccc([N+](=O)[O-])cc2C(=O)O)cc2ccccc12
inactive: Potency [1] | Potency [2]
active: Potency [3] 0.67 µM

C[C@]1(OC(=O)/C=C/c2ccccc2)C[C@@H](O)[C@]2(O)C=CO[C@@H](O[C@@H]3O[C@H](CO)[C@@H](O)[C@H](O)[C@H]3O)[C@@H]21
inactive: Potency [1] | Potency [2] | Potency [3] | Potency [4] | Potency [6]

C=CC(C)(O)CCC1C(C)(O)CCC2C(C)(C)CCCC21C (stereo not drawn)
inactive: Potency [1] | Potency [2] | Potency [3] | Potency [4] | Potency [6]

COc1cc(C(=O)OC[C@H]2O[C@@H](OC(C)(C)C(=O)O)[C@H](O)[C@@H](O)[C@@H]2O)cc(OC)c1O
inactive: Potency [1] | Potency [2] | Potency [3] | Potency [4] | Potency [6]

CCc1cccc2c3c([nH]c12)[C@@](CC)(CC(=O)O)OCC3
inactive: Potency [1] | Potency [2] | Potency [4] | Potency [6]

COc1c2cc(c(O[C@@H]3O[C@H](CO)[C@@H](O)[C@H](O)[C@H]3O)c1OC)CCCCC(O)CCc1ccc(O)c-2c1 (stereo partly drawn)
inactive: Potency [1] | Potency [2] | Potency [4] | Potency [6]
active: Potency [3] 6.53 µM

O=C(O)c1cccc(CN2C(=O)/C(=C(\c3ccccc3)c3ccc(Cl)cc3)c3ccccc32)c1
inactive: Potency [2] | Potency [4]

O=C(N[C@H](Cc1ccccc1)C(=O)O)c1sc2cc(F)ccc2c1Cl
inactive: Potency [1] | Potency [3] | Potency [6]

C=C(C)C1CCC2(C(=O)OC3OC(COC4OC(CO)C(O)C(O)C4O)C(OC4OC(C)C(O)C(O)C4O)C(O)C3O)CCC3(C(=O)O)C(CCC4C5(C)CCC(=O)C(C)(C)C5CCC43C)C12 (stereo not drawn)
inactive: Potency [1] | outcome [2] inactive [at 11.6 µM] | activity change, negative = thiol reactive [3] 183% [at 11.5 µM] | activity, negative = inhibition [4] 3.95% [at 11.6 µM] | redox activity (% of DA3003) [6] 7.53% [at 11.5 µM]

C/C(=C\C1CCC(C)C2CCC3(C)OC123)C(=O)O (stereo not drawn)
inactive: Potency [1] | Potency [2] | Potency [4]

Cc1c(O)cc2c(c1O)COC1(O)CCCOC21 (stereo not drawn)
inactive: Potency [1] | Potency [2] | Potency [4] | Potency [6]

C[C@@H]1O[C@@H](OC2C(O[C@H]3[C@H](O[C@H]4CC[C@@]5(C)C(CC[C@]6(C)C5CC=C5C7CC(C)(C)CC(O)[C@]7(C)CC[C@]56C)C4(C)C)O[C@H](C(=O)O)[C@@H](O)[C@@H]3O)OC(CO)C(O)C2O)[C@H](O)[C@H](O)[C@H]1O (stereo partly drawn)
inactive: Potency [1] | activity change, negative = inhibition [2] 2.46% [at 11.6 µM] | activity change, negative = thiol reactive [3] 22.1% [at 11.5 µM] | redox activity (% of DA3003) [6] 6.57% [at 11.5 µM]

CC1=CC(=O)CC(C)(C)C1CCC(C)O[C@@H]1O[C@H](CO)[C@@H](O)[C@H](O)[C@H]1O (stereo partly drawn)
active: Potency [3] 9.27 µM
inactive: Potency [1] | Potency [2] | Potency [4] | Potency [6]

O=C(O)c1ccc(NC(=O)[C@H](CC2CCCC2)n2cnc(C(F)(F)F)c2)nc1
inactive: Potency [1] | Potency [2] | Potency [3] | Potency [4] | Potency [6]

C/C=C(\C)C(=O)OCC1OC(OCC2OC(OC3(CO)OC(CO)C(O)C3O)C(O)C(O)C2O)C(O)C(O)C1O (stereo not drawn)
inactive: Potency [1] | Potency [2] | Potency [4]

COc1ccnc2[nH]cc(C(=O)C(=O)N3CCN(C(=O)c4ccccc4)CC3C)c12 (stereo not drawn)
inactive: Potency [1] | Potency [2] | Potency [3] | Potency [4] | Potency [6]
